In PubChem BioAssay (NCATS) one finds Potency and activity change, negative = inhibition data, which are given here for 25 molecules.

Structures are written as SMILES. Results filed as inconclusive are left out. Where a call stands in place of a potency, no number is given. Active and inactive are the calls of the source. Calls come from the whole dose curve; as a rule, active = well fitted inhibition curve with a large enough effect; inconclusive = small, poorly fitted or top-dose-only effect; inactive = no such curve, though single readings can be large or run the other way. *1 amine or outer side, *2 acyl side, *3 side chain or, on linkers, in order; H or OH if unused. Where a SMILES comes first, the peptide text is derived from it. [ ]: non-standard residue; d: D form. X4 = CC(C)=CCc1cc(C(O)C(N[*:1])C(=O)[*:2])ccc1O; dPhe(4-Cl) = N[C@H](Cc1ccc(Cl)cc1)C(=O)O; d2Nal = N[C@H](Cc1ccc2ccccc2c1)C(=O)O; dCit = NC(=O)NCCC[C@@H](N)C(=O)O; d3Pal = N[C@H](Cc1cccnc1)C(=O)O

In this experiment the test system is Zika virus NS2B-NS3 protease (unlinked complex). As to the kind of experiment: Primary screen GU Rhodamine qHTS for Zika virus inhibitors: Unlinked NS2B-NS3 protease assay (AID 1347159). Note: nearly all actives have a fitted effect of over 60% in size. Particulars: Recombinant ZIKV NS2B-NS3 protease, Rhodamine110 substrate fluorescence; series mostly up to 107 µM. The essentials: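 Noncovalent NS2B hydrophilic domain/NS3 protease complex (25 nM final) in 10 mM Tris-HCl pH 8.0, 0.01% Tween 20, preincubated 15 min with compounds (up to 114 microM), then 1.5 microM Rhodamine110 substrate. Fluorescence change over 15 min fitted to 4-parameter Hill.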
(In general: Quantitative high-throughput screening tests each substance at several concentrations.)
As to `N#Cc1ccc2[nH]cc(CCCCN3CCN(c4ccc5oc(C(N)=O)cc5c4)CC3)c2c1`, the Potency entry is “inactive”.
For `COc1cc(/C=C/C(=O)O[C@H]2[C@H](O)[C@@H](CO)O[C@@]2(CO)O[C@H]2O[C@H](CO)[C@@H](O)[C@H](O)[C@H]2O)ccc1O`, the Potency entry was “inactive”.
On to `COc1cc(O)cc(C)c1C(=O)O[C@@H]1[C@H](O)[C@@H](CO)O[C@H]1n1ccc(=O)[nH]c1=O`, for which the Potency entry was “inactive”.
The same measure, in the same setting: in the case of `O=C(Nc1c(-c2cccs2)nc2ccccn12)c1ccc(Cl)cc1` it was “inactive”; in that of `Cc1nc2sc(C(=O)NCc3ccncc3)c(N)c2c(C)c1Cl`, “inactive”; in that of `CC(C)=CCc1cc(C(O)C2NC(=O)CNC(=O)C(Cc3c[nH]c4ccccc34)NC(=O)C3CCCN3C(=O)CNC(=O)C(C(C)C)NC(=O)CNC2=O)ccc1O` (stereo not given) (cyclo(G[X4]GVGPW); configuration not given here), “inactive”.
Take `CC1(C(=O)O)CCCC2(C)C3=CCC4CC3(CCC12)CC4CO` (stereo not given): the Potency entry was “inactive”.
Turning to `C[C@@H]1O[C@@H](O[C@@H]2[C@@H](O)[C@@H](O[C@]3(CO)O[C@H](CO)[C@@H](O)[C@@H]3OC(=O)/C=C/c3ccc(O)cc3)O[C@H](CO)[C@H]2OC(=O)/C=C/c2ccc(O)cc2)[C@H](O)[C@H](O)[C@H]1O[C@@H]1O[C@@H](C)[C@H](O[C@@H]2OC[C@](O)(CO)[C@H]2O)[C@@H](O)[C@H]1O`, the Potency result was “inactive”.
Still for that read-out and setting: for `CC(O)(CC(=O)O)CC(=O)OCc1ccc(O[C@@H]2O[C@H](CO)[C@@H](O)[C@H](O)[C@H]2O)cc1` (stereo not given in full) the value was “inactive”; for `C[C@@H]([C@@H](O)c1ccc(O)cc1)N1CCC(O)(c2ccccc2)CC1`, “inactive”; for `O=C(CCCCN1CCOCC1)Nc1ccc(-c2cccnc2)cc1`, “inactive”.
For the molecule `CC1(C)CC[C@]2(C(=O)O[C@@H]3O[C@H](CO)[C@@H](O)[C@H](O)[C@H]3O)CC[C@]3(C)C(=CCC4[C@@]5(C)CC[C@H](O[C@@H]6O[C@H](C(=O)O)[C@@H](O)[C@H](O[C@@H]7O[C@H](CO)[C@H](O)[C@H](O)[C@H]7O)[C@H]6O)C(C)(C)C5CC[C@]43C)C2C1` (stereo not given in full), the Potency entry was “inactive”.
On to `C=C(C)[C@@H]1CC[C@]2(C)CC[C@]3(C)[C@H](CC[C@@H]4[C@@]5(C)CC[C@@H](O)C(C)(C)[C@@H]5CC[C@]43C)[C@@H]12`, for which the Potency entry was “inactive”.
For `C[C@@]12C[C@]3(O)O[C@H](O1)[C@]1(COC(=O)c4ccccc4)[C@H]3C[C@@]12O[C@@H]1O[C@H](CO)[C@@H](O)[C@H](O)[C@H]1O`, the Potency entry was “inactive”.
For the molecule `C=CC1C(OC2OC(CO)C(O)C(O)C2O)OC=C(C(=O)OC)C1CC(=O)OCC1C(C)C(O)CC1C(CO)COC(=O)CC1C(C(=O)O)=COC(OC2OC(CO)C(O)C(O)C2O)/C1=C\C` (stereo not given), the Potency result is “inactive”.
Consider `Cn1nnc(-c2ccc(-c3ccc(N4C[C@H](COP(=O)(O)O)OC4=O)cc3F)cn2)n1`, for which the Potency entry is “inactive”.
Consider `CC(=O)O[C@H]1CC[C@H](C)[C@@]2(C)[C@H](OC(C)=O)c3c(C)coc3C(=O)[C@H]12`, for which the Potency entry is “inactive”.
In the case of `O=[N+]([O-])c1cn2c(n1)OCC(OCc1ccc(OC(F)(F)F)cc1)C2` (stereo not given), the Potency result is “inactive”.
Turning to `O=C1OCc2cc3cccc(O[C@@H]4O[C@H](CO)[C@@H](O)[C@H](O)[C@H]4O)c3c(O)c21`, the Potency result is “inactive”.
`O=C1OCC(c2ccccc2)=C1Cc1ccccc1`: the Potency result is “inactive”.
Consider `CC1=CC(=O)CC(C)(C)[C@@]1(O)CC[C@@H](C)O[C@@H]1O[C@H](CO)[C@@H](O)[C@H](O)[C@H]1O`, for which the Potency entry is “inactive”.
For the molecule `CC1CCCCN1S(=O)(=O)c1ccc(N2CCCC2=O)cc1` (stereo not given), the Potency result was “inactive”.
Turning to `C=CC(C)(O)CC/C=C(\C)C(=O)OC1C(O)C(CO)OC(OC(=O)C23CCC(C)(C)CC2C2=CCC4C5(C)CCC(OC6OC(COC7OCC(OC(C)=O)C(O)C7OC7OC(COC(C)=O)C(O)C(O)C7O)C(O)C(O)C6O)C(C)(C)C5CCC4(C)C2(C)C(O)C3O)C1OC1OCC(OC2OCC(O)C(OC3OCC(O)C(O)C3O)C2O)C(O)C1O` (stereo not given), the activity change, negative = inhibition is 18.4% [at 19.1 µM] (inactive).
As for `CC1(C)C2CC=C(COC3OC(COC4OCC(O)(CO)C4O)C(O)C(O)C3O)C1C2` (stereo not given), the Potency entry is “inactive”.
As to `CC(=O)N[C@H](Cc1ccc2ccccc2c1)C(=O)N[C@H](Cc1ccc(Cl)cc1)C(=O)N[C@H](Cc1cccnc1)C(=O)N[C@@H](CO)C(=O)N[C@@H](Cc1ccc(O)cc1)C(=O)N[C@H](CCCNC(N)=O)C(=O)N[C@@H](CC(C)C)C(=O)N[C@@H](CCCN=C(N)N)C(=O)N1CCC[C@H]1C(=O)N[C@H](C)C(N)=O` (Ac-[d2Nal][dPhe(4-Cl)][d3Pal]SY[dCit]LRP[dA]-NH2), the Potency result was “inactive”.
